Consider 63 compounds from PubChem BioAssay AID1626 (SRMLSC, 2009).

A word on the inhibition: it is the change of the read-out against control, counted positive when it falls.

Each structure is given as a SMILES string. “And” between values parts separate entries of the source, which are not always exact repeats. Identical values can stand only once. Screen size: about 220,000 compounds; about 2,000 (0.91%) were called active. Not shown: some 2% with an inconclusive outcome. No stated cut-off is given here; in the data, inconclusive means inhibition above about 80% without an active follow-up result; inactive means below that; test concentration not stated here. Not all results are given here. Potency and affinity values are given separately.

The nature of the assay: M. tuberculosis H37Rv growth inhibitors, H37Rv strain (AID 1626).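 Further: bacteria incubated seven days before Alamar blue readout; 0% = bacteria only wells and 100% = bacteria with antibiotic wells.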 As to conditions: hits give high values, concentration not given here.
For `Cc1nc(NC(=O)COC(=O)c2ccc(S(=O)(=O)N3CCc4ccccc4C3)cc2)c(Cl)cc1Cl`, the inhibition is -3.47% (inactive).

Consider `COc1cc(NC(=S)N2CCC(C(O)(c3ccccc3)c3ccccc3)CC2)cc(OC)c1`, for which the inhibition is 4.64% (inactive).

In the case of `COc1ccccc1C(=O)NNC(=O)c1nn(Cc2ccccc2)c(=O)c2ccccc12`, the inhibition is 2.78% (inactive).

Consider `O=c1cc(CSCc2ccc(Cl)cc2)[nH]c(=O)[nH]1`, for which the inhibition is 7.09% (inactive).

Regarding `Cc1[nH][nH]c(=O)c1N=Nc1ccc(Cl)cc1`, the inhibition is -0.49% (inactive).

Consider `COc1cc2c(cc1NC(=O)CSc1ccccc1)oc1ccccc12`, for which the inhibition was 83% (inactive).

`COc1cc2c(cc1NC(=O)CSc1nc3ccc(C)cc3[nH]1)oc1ccccc12`: the inhibition was 51.1% (inactive).

As for `COc1ccc(-c2cc(C(F)(F)F)n3nc(C(=O)Nc4c(C)n(C)n(-c5ccccc5)c4=O)cc3n2)cc1`, the inhibition was 8.28% (inactive).

For `CCNc1nc(Cl)nc(NNC(=O)C(C)Oc2ccccc2)n1` (stereo not drawn), the inhibition was 0.39% (inactive).

As to `CCN(c1ccc(NC(=O)CN2C(=O)NC3(CCOc4ccccc43)C2=O)cc1)C(C)C` (stereo not drawn), the inhibition is -1.8% (inactive).

Consider `N#CCSc1nnc(N)s1`, for which the inhibition was 8.52% (inactive).

With `Nc1c2c(nc3ccccc13)CCC2`, the inhibition is 3.36% (inactive).

On to `Nc1c2c(nc3ccn(-c4ccccc4)c(=O)c13)CCCCC2`, for which the inhibition was 11.1% (inactive).

Regarding `Cc1ccc(CNC(=O)C2CC(c3ccccc3F)=NO2)cc1` (stereo not drawn), the inhibition was 0.74% (inactive).

Regarding `COC(=O)CN(C#N)c1nc(N(C)C)nc(N(C)C)n1`, the inhibition was -2.49% (inactive).

For the compound `CCOC(=O)CN(C#N)c1nc(C)cc(C)n1`, the inhibition is -5.87% (inactive).

As to `CCCCCCN1CCN(c2ccccc2Cl)CC1`, the inhibition is 4.25% (inactive).

As to `O=C(Nc1ccc(F)cc1F)Nc1ccccc1C(=O)NCCN1CCNC1=O`, the inhibition is -7.32% (inactive).

As to `CCOC(=O)c1nc2sc3c(c2c(=O)[nH]1)CCCC3`, the inhibition is 6.3% (inactive) and 4.22% (inactive).

As to `CC(C)CCOCc1nc2sc3c(c2c(=O)[nH]1)CCC(C)C3` (stereo not drawn), the inhibition is 5.08% (inactive).

Turning to `CCOC(=O)N1CCC(NC(=O)CS(=O)Cc2nc(-c3ccc(OC)c(OC)c3)oc2C)CC1` (stereo not drawn), the inhibition was 1.72% (inactive).

Take `Cc1cc(OC2CCCCC2)nc(NCc2ccccc2)n1`: the inhibition is 6.25% (inactive).

On to `Cc1ccc(/C=N/Nc2cc(C)nc(NCc3ccccc3)n2)cc1`, for which the inhibition was -1.4% (inactive).

Take `Cc1cc(N/N=C/c2ccccc2)nc(NCc2ccccc2)n1`: the inhibition was 7.85% (inactive).

Take `Cc1cc(N2CCCCC2)nc(NCc2ccccc2)n1`: the inhibition is 11.8% (inactive).

`CCCCNc1cc(C)nc(NCc2ccccc2)n1`: the inhibition was 8.03% (inactive).

For `COc1ccc(Nc2cc(C)nc(NCc3ccccc3)n2)cc1`, the inhibition was 20.5% (inactive).

Regarding `COc1ccc(NC(=O)CCCCn2c(=O)[nH]c3ccccc3c2=O)cc1`, the inhibition is -8.84% (inactive).

As to `CCc1cc(C(=O)N2CCc3c([nH]c4ccccc34)C2c2ccc(OC)cc2F)no1` (stereo not drawn), the inhibition is 1.56% (inactive).

As to `CC(=O)OC1c2ccccc2C(=O)N1Cc1ccccc1` (stereo not drawn), the inhibition was -4.69% (inactive).

With `Cc1nc(SCC(=O)Nc2ccc(F)cc2)c2oc3ccccc3c2n1`, the inhibition is -5.02% (inactive).

On to `Fc1cccc(CSc2ncnc3c2oc2ccccc23)c1`, for which the inhibition is 5.28% (inactive).

In the case of `Cc1nc(SCCO)c2oc3ccccc3c2n1`, the inhibition is 10.1% (inactive).

Regarding `Fc1ccc(CSc2ncnc3c2oc2ccccc23)cc1`, the inhibition is 15.6% (inactive).

For the compound `CCc1nc2c(c(=O)c3ccccc3n2C)c(=O)n1CCc1ccc(OC)cc1`, the inhibition is 19.9% (inactive).

For `O=C(NCc1nc(-c2ccc(C(F)(F)F)cc2)no1)Nc1ccc(F)cc1F`, the inhibition is 8.4% (inactive).

Turning to `O=C(NCc1nc(-c2ccc(C(F)(F)F)cc2)no1)Nc1ccc(OC(F)(F)F)cc1`, the inhibition is -5.05% (inactive).

On to `COc1ccc(N(C(=O)CNC(=O)c2cccs2)C(C(=O)NCC2CCCO2)c2ccccc2)cc1OC` (stereo not drawn), for which the inhibition is -7.89% (inactive).

As to `Cc1ccc(C(=O)N2CCN(c3ccc([N+](=O)[O-])cc3-n3cccc3)CC2)cc1`, the inhibition was 33.7% (inactive).

On to `O=C(c1ccc(F)cc1)N1CCN(c2ccc([N+](=O)[O-])cc2-n2cccc2)CC1`, for which the inhibition is 20.4% (inactive).

As for `COCC(C)NC(=S)NC(=O)c1cc(S(=O)(=O)N2CCOCC2)ccc1C` (stereo not drawn), the inhibition was 4.56% (inactive).

For the compound `COc1cccc(NC(C(=O)Nc2cccc(C(C)=O)c2)c2ccccc2)c1` (stereo not drawn), the inhibition is 6.16% (inactive).

`Cc1cc(C)c2nc(Nc3nc(-c4ccccc4)cc(=O)[nH]3)nc(C)c2c1`: the inhibition is 2.35% (inactive).

For `O=C(O)c1cn(C2CCCCC2)c2ccccc2c1=O`, the inhibition was -2.4% (inactive).

`Cc1cccc(-c2cc(=O)c(C(=O)O)cn2-c2ccc(F)cc2F)c1`: the inhibition is -8.14% (inactive).

Turning to `CC1CCc2cc(F)cc3c(=O)c(C(=O)O)cn1c23` (stereo not drawn), the inhibition is 14.4% (inactive).

Consider `Cc1c(-n2cc(C(=O)O)c(=O)c3cc(F)c(N4CCCC(O)C4)c(F)c32)c(=O)n(-c2ccccc2)n1C` (stereo not drawn), for which the inhibition was -0.64% (inactive).

`CCOC(=O)c1cn(C2CC2)c2c(F)c(F)c(F)cc2c1=O`: the inhibition was -2.19% (inactive).

On to `CCn1cc(C(=O)O)c(=O)c2cc(F)c(N3CCN(C(=S)NC(=O)c4ccc(F)cc4)CC3)cc21`, for which the inhibition is 15.9% (inactive).

`CC1CCCCC1NC(=O)COC(=O)CNC(=O)c1cccc(F)c1` (stereo not drawn): the inhibition is -0.59% (inactive).

Regarding `CP(=O)(O)CN1CCCCC1`, the inhibition is -1.04% (inactive).

As for `NS(=O)(=O)c1ccc(CCNC(=O)CSc2nc3ccccc3c(=O)n2CCN2CCOCC2)cc1`, the inhibition is -2.17% (inactive).

For the compound `O=C(O)c1ccccc1C(=O)NCCc1c(C(=O)O)[nH]c2ccc(F)cc12`, the inhibition was -5.11% (inactive).

Turning to `Cc1ccc(NC(=S)NCCc2ccc(F)cc2)c(C)c1`, the inhibition is 6.97% (inactive).

For the compound `O=C(N/N=C/c1ccccc1F)NC1CCCCC1`, the inhibition is 6.4% (inactive).

On to `CNC(=S)NNC(=O)c1noc(C)c1C(=O)N1CCN(C(c2ccccc2)c2ccccc2)CC1`, for which the inhibition was 4.63% (inactive).

Turning to `O=C(NNC(=O)c1ccc(F)cc1F)c1ccc2c(c1)OCO2`, the inhibition is -6.81% (inactive).

`O=C(Nc1nnc(-c2ccc(Cl)cc2)o1)Nc1ccccc1Cl`: the inhibition was -6.02% (inactive).

As to `O=C(Nc1nnc(-c2ccncc2)o1)c1ccccc1F`, the inhibition is 1.42% (inactive).

As for `COc1cccc(-c2nnc(NC(C)=O)o2)c1`, the inhibition is 7.53% (inactive).

For `COc1ccccc1C(=O)Nc1nnc(-c2ccc(F)cc2)o1`, the inhibition is 9.06% (inactive).

Take `COc1ccccc1C(=O)NNC(=O)c1ccc(Cl)cc1`: the inhibition was 0.09% (inactive).

Take `COc1cccc(-c2nnc(NC(=O)C(C)C)o2)c1`: the inhibition was 59.4% (inactive).
